According to PubChem BioAssay (NCI):
About 83,000 compounds went through this panel and 20% of them were active in at least one assay; those are over-represented in the sample as a whole.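 For each line, cells grew in 96-well plates with the test compound present at a single concentration for 48 hours.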 Calls of active or inactive are those of the source. Rule for the calls: active = growth percent below 10; inactive = the rest.

The molecules below were run on RXF 393 renal (assay: NCI-60 one-dose screen, 48 h (100 = growth as untreated, 0 = no growth, -100 = all killed)). Conditions: 10 µM unless noted.
`Cc1[nH]c(C(=O)Nc2ccc(C(=O)NCCN)cc2OC(C)C)c(Cl)c1Cl` was tested, and the growth was 83.5% (inactive).
`O=C(S)CNC(=O)c1ccccc1` was tested, and the growth was 92.7% (inactive).
For `COc1cccc(OC)c1C(=O)N[C@@H]1C(=O)N2[C@@H]1SC(C)(C)[C@@H]2C(=O)O`, the growth was 125% (inactive).
`CCCCn1c(-c2ccc(C(=O)O/N=C(\N)c3ccc(OC)cc3)cc2)nc(-c2ccccc2)c1-c1ccccc1` was tested, and the growth was -49.8% (active).
For `CCCCCCN(CCCCCC)c1ccc(/C=C2/SC(=O)NC2=O)c(C)c1`, the growth was 101% (inactive).
With `COc1cc(C(=O)N2N=C(c3ccc(S(C)(=O)=O)cc3)CC2c2ccco2)cc(OC)c1OC` (stereo not drawn) the growth was 66.4% (inactive).
In the case of `COc1ccc(-c2cc(-c3ccc(Cl)cc3)c(C#N)c(=O)n2CCCCCC(=O)Nc2ccccc2N)cc1`, the growth is reported as 29.8% (inactive).
`COc1cccc(-c2nn(-c3ccccc3)cc2-c2ccnc(N3CCOCC3)c2)c1` was tested, and the growth was 97.8% (inactive).
`COc1cc(CNS(=O)(=O)c2ccc(C)cc2)ccc1OCc1cn(-c2ccccc2)nn1` was tested, and the growth was 99.9% (inactive).
`O=C(CCOCCNC(=O)COc1ccc2c(c1)OCC(c1ccc(F)cc1)C2=O)NCCCC(O)(P(=O)(O)O)P(=O)(O)O` (stereo not drawn) was tested, and the growth was 121% (inactive).
In the case of `COc1ccc(C(=O)n2nc(-c3ccccc3)nc2N)cc1OC`, the growth is reported as 98.3% (inactive).
In the case of `Cc1cc(C)c(-c2c(N)cc(Br)cc2Br)c(N)c1`, the growth is reported as 10.5% (inactive).
`[O-][n+]1c2ccccc2[n+]([O-])c2c3ccccc3[nH]c21` was tested, and the growth was 99.6% (inactive).
`Cc1c(C(=O)/C=C/Nc2c(Cl)cc(S(N)(=O)=O)cc2Cl)sc2nc3ccccc3n12` was tested, and the growth was 115% (inactive).
In the case of `Cc1ccc(C(C)C)cc1C(=O)C[n+]1ccccc1`, the growth is reported as 121% (inactive).
With `COc1ccc2c(c1)/C(=C/c1sc(=S)n(Cc3ccco3)c1O)C=N2` the growth was 48.7% (inactive).
With `Cc1cc2[nH]c(=O)c3c4ncccc4cn3c2cc1C` the growth was 18.1% (inactive).
`Cc1nc2ccccc2c(/C=C/c2ccccc2)c1C(=O)/C=C/c1ccc(C(F)(F)F)cc1` was tested, and the growth was -81.7% (active).
With `CN1CCN(CC(=O)N2c3cccc4cccc(c34)N(C(=O)CN3CCN(C)CC3)C2c2cn(-c3ccccc3)nc2-c2cccc([N+](=O)[O-])c2)CC1` the growth was -19.1% (active).
In the case of `Cc1ccc(S(=O)(=O)N/N=C/C2(c3ccccc3)CC2)cc1`, the growth is reported as 94.4% (inactive).
In the case of `COc1cc(Nc2cn[nH]c2-c2ccc(Cl)cc2)cc(OC)c1OC`, the growth is reported as 51.5% (inactive).
With `CNC(=O)c1cc(-n2ccc3cc(NC(=O)c4ccc(N5CCOCC5)c(C(F)(F)F)c4)ccc32)ccn1` the growth was -2.7% (active).
For `CN1CCN(c2ccc(-c3cc4c(Nc5ccc(F)c(Cl)c5)ncnn4c3)cc2)CC1`, the growth was 79.8% (inactive).
